Drawing on PubChem BioAssay, this text covers z-score for 28 compounds.

Each structure is given as a SMILES string.
Also: test concentration not given here.

The first experiment in a line: basal RPMI8226 mitochondrial membrane potential changes, profiling panel, cell-based, JC-1 fluorescence, 24 h, 100 nL compound (AID 1169). The settings on record: RPMI8226 myeloma, JC-1 mitochondrial potential fluorescence, higher = more signal.
`Cc1ccc(S[C@]2(C(=O)NCC(C)C)CC(=O)N(Cc3cc(C(F)(F)F)cc(C(F)(F)F)c3)[C@@H]2c2ccc(CO)cc2)cc1` had a z-score of 0.244.
The same measure, in the same setting: for `O=C(O)[C@H](Cc1ccccc1)n1cc(-c2ccccc2)nn1` the value was 0.666; for `COC(=O)[C@@]1(Cc2ccc(OC)cc2)[C@H]2c3cc(C(=O)N(C)C)n(Cc4ccc(C(F)(F)F)nc4)c3C[C@H]2CN1C(=O)c1ccccc1`, 0.0192.
The compound `CCCCC(O)C1C=CC2C(=O)N(C)C(=O)C2N1N1CCCCC1` (stereo not drawn) showed a z-score of 0.135.
Take `C=CCNC(=O)[C@H]1[C@@H]2C(=O)O[C@@H](c3ccccc3)[C@@H](c3ccccc3)N2[C@@H](c2ccc(O)cc2)[C@]12C(=O)Nc1ccc(C#CCCO)cc12`: the z-score was -0.873.
Still for that read-out and setting: for `CO[C@H]1O[C@H](CO)[C@@H](OC(=O)Nc2ccccc2-c2ccccc2)[C@H](OC(=O)Nc2ccccc2-c2ccccc2)[C@@H]1OC(=O)Nc1ccccc1-c1ccccc1` the value was -0.194.

The next experiment is described as follows: basal MM1S mitochondrial membrane potential changes, profiling panel, cell-based, JC-1 fluorescence, 24 h, 100 nL compound (AID 1170). The settings on record: higher = more signal.
On to `COc1ccc(C(=O)Nc2cccc(CN3C(=O)[C@]4(O[C@H](CCn5cc(CCO)nn5)[C@@H]([Si](C)(C)c5ccc(OC)cc5)[C@@H]4C)c4ccccc43)c2)cc1`, for which the z-score was -2.05.
The same measure, in the same setting: for `COC(=O)c1c2oc(c1C(=O)OC)C(=O)N[C@@H](C(C)C)Cn1cc(nn1)C1(CCCCC1)NC(=O)N[C@H](CO)CC2` the value was 0.3; for `O=C1NC(=O)C2C1C=CC(C(O)c1ccc(-c3ccccc3)s1)N2Nc1ccc(Cl)cc1Cl` (stereo not drawn), -0.247; for `CCOC(=O)C[C@H]1[C@H](OC(=O)c2ccc(-c3ccccc3)cc2)[C@@H](NC(=O)c2ccccc2)c2cc(OCCCO)ccc2N1C(=O)Cc1ccc(OC)cc1`, 0.617.
The same measure, in the same setting: for `COC(=O)[C@@]1(Cc2ccc(OC)cc2)[C@H]2c3cc(C(=O)N4CCCC4)n(CCCNc4ncc(C(F)(F)F)cc4Cl)c3C[C@H]2CN1C(=O)c1ccccc1` the value was -1.28; for `CC(=CC1CCCCC1)[C@@H](NC(=O)c1cccnc1)c1ccc(-c2ccccc2)cc1`, -0.462.
`C=CCC(OC(C)=O)[C@@H]1[C@@H](N(Cc2ccc(-c3cccc(C(F)(F)F)c3)o2)C(=O)Cc2ccc(OC)cc2)c2cc(OCCCO)ccc2N1C(=O)c1ccc2ccccc2c1` (stereo partly drawn) gave a z-score of 0.675.
The same measure, in the same setting: for `CCOC(=O)C1=CC[C@@H](c2ccccc2)N(S(=O)(=O)c2ccc(C)cc2)[C@H]1c1ccc(CC)cc1` the value was -1.84.
Same read-out and setting: for `O=c1cccc(-c2ccccc2Cl)o1` the value was 0.304; for `CCCCC(=C=CC[C@H](O)c1cccc(OCCO)c1)C[C@H](O)c1ccccn1`, -1.1.
The same measure, in the same setting: for `COc1ccc([Si](C)(C)[C@@H]2[C@@H](CC(=O)N3CCC[C@H]3CO)O[C@]3(C(=O)N(Cc4cccc(I)c4)c4ccccc43)[C@H]2C)cc1` the value was -1.48.
Regarding `COC(=O)[C@@]1(Cc2ccccc2)[C@H]2c3cc(C(=O)N4CCCC4)n(Cc4c(CO)[nH]cc(C)c4=O)c3C[C@H]2CN1C(=O)c1ccccc1`, the z-score is -0.444.
The same measure, in the same setting: as for `CCOc1cc(C(O)C2C=CC3C(=O)N(c4ccccc4)C(=O)C3N2Nc2ccc(C(C)C)cc2)ccc1O` (stereo not drawn), the figure is -0.19; as for `CN(C)CCCCCCNC(=O)[C@@H]1C[C@@H]2C(=O)N3CCC[C@H]3C(=O)N2[C@@H]1c1ccc(O)cc1`, -0.78; as for `CCC(CC)C(O)C1C=CC2C(=O)N(c3ccccc3)C(=O)C2N1Nc1ccccc1` (stereo not drawn), -0.403.
`COC(=O)[C@@]1(Cc2ccc(OC)cc2)[C@H]2c3cc(C(=O)N4CCCC4)n(Cc4nc5ccccc5[nH]4)c3C[C@H]2CN1C(=O)c1ccccc1` showed a z-score of -0.816.
On the same count and under the same terms, as for `O=C1O[C@@H](c2ccccc2)[C@@H](c2ccccc2)N2[C@@H](c3ccc(OCCO)cc3)[C@]3(C(=O)Nc4ccc(C#CC5=CCCCC5)cc43)[C@@H](C(=O)N3CCCCCCC3)[C@H]12`, the figure is -1.14; as for `O=C(O)[C@@]1(CCS(=O)(=O)c2ccccc2)N=C(c2ccc(OCCCO)cc2)O[C@H]1c1ccccc1`, -0.51.
Compound `C=CCNC(=O)[C@@H]1[C@H]2C(=O)O[C@H](c3ccccc3)[C@H](c3ccccc3)N2[C@H](c2ccc(OCCO)cc2)[C@@]12C(=O)N(C(=O)OCCOC)c1ccc(C#CCC(C(=O)OC)C(=O)OC)cc12` displayed a z-score of -1.16.
Still for that read-out and setting: as for `[N-]=[N+]=Nc1ccccc1C[C@@]1(C(=O)N2CCCCC2)N=C(c2ccc(OCCCO)cc2)O[C@@H]1c1ccccc1`, the figure is 0.992; as for `CC(=O)n1cc(C(O)C2C=CC3C(=O)NC(=O)C3N2Nc2ccccn2)c2ccccc21` (stereo not drawn), -0.0433.
Still for that read-out and setting: for `O=C1OCCC=C[C@H]2OC34C=CCN(c5ccc(Cl)cc5)C(=O)[C@H]3N(CCCO)C(=O)[C@@H]4C12` (stereo partly drawn) the value was 0.162.
